Shown are actives, neighbours in structure and some others; about 1.3% of the full set was active somewhere.
S1P3 antag = blocks the human S1P3 receptor; Q99500; CHO S1P3 NFAT-BLA reporter, FRET fluorescence, antagonist mode; inhibition, % at 4.98 µM; 0.27% of 170,000 active; AID 485;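 active means inhibition above the plate cutoff, the mean inhibition of test wells on that plate plus 3 SD, cut at about 28% in these data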;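 further: cells challenged with S1P at its EC80 of 0.8 µM; blue over green emission ratio from cleaved BLA substrate after 4 h stimulation; 0% = S1P-stimulated wells and 100% = unstimulated DMSO-only wells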
m-calpain inh = blocks pig calpain II enzyme activity. AID 1236. purified calpain II, fluorogenic peptide substrate, 30 min. 0.37% of 220,000 active. inhibition, % at 16 µM;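 active means inhibition above about 50%, limit read from the data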
PERK inh = inhibitors of human PERK kinase; Q9NZJ5; CHO PERK-DD fusion, SEAP luminescence translation reporter; inhibition, % at 5.6 µM; 0.17% of 220,000 active; AID 1416;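 active means inhibition above the mean inhibition of all tested compounds plus 3 SD, set separately per screening campaign, cut at about 2.9% in these data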;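 further: PERK kinase domain activated by AP20187 dimerizer at 100 nM; 0% = DMSO with dimerizer and 100% = rapamycin at 8.4 µM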
S1P4 ag = agonists of human S1P4 receptor; activation, % at 4.98 µM; 0.35% of 220,000 active; O95977; S1P4-expressing cell line, agonist reporter assay; AID 1509; in the data active means activation above about 11%;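 further: 0% = DMSO vehicle and 100% = reference agonist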
S1P4 antag = blocks the human S1P4 receptor. O95977. S1P4-expressing cells, antagonist mode, reporter read-out. inhibition, % at 4.98 µM. 0.26% of 220,000 active. AID 1510; in the data active means inhibition above about 29%;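 further: 0% = wells stimulated with agonist and 100% = vehicle wells without agonist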
S1P4 agonist cf = human S1P4 agonism, confirmation. shares compounds with S1P4 ag. S1P4 agonist cell-based reporter assay. activation, % at 4.98 µM. 7% of 740 active; in the data active means activation above about 12%;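 further: 0% = vehicle and 100% = full reference agonist response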
S1P1 ag = human S1P1 agonism as S1P4 agonist counter-screen. activation, % at 4.98 µM. 4% of 740 active. shares compounds with S1P4 ag. AID 1563. S1P1 agonist cell-based assay, activation; in the data active means activation above about 21%;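 further: 0% = vehicle wells and 100% = reference agonist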
Active calls of the source: *; i = inactive; x = no result given.

SMILES	S1P3 antag	m-calpain inh	PERK inh	S1P4 ag	S1P4 antag	S1P4 agonist cf	S1P1 ag
COc1ccc(C2CC(c3ccc4ccccc4c3)=NN2C(=O)CNC2CCCCC2)cc1 (stereo not drawn)	-11	44	0	-1	5	x	x
O=c1sc2ccccc2n1Cc1ccccc1	-21	14	0	1	14	x	x
COc1ccc(-n2c(SCC(=O)Nc3cc(C)on3)nc3c(c2=O)SCC3)cc1	3	-2	1	2	-98	x	x
Oc1ccc(C(=S)N2CCCCCC2)cc1	x	-23	0	-1	-2	x	x
COc1ccc(/C=C/C(=O)Nc2nonc2NC(C)=O)cc1	-12	13	1	38*	-4	-1	3
Nc1nonc1NC(=O)CSc1ncccc1C(=O)O	-28	-4	1	45*	1	-2	-1
Nc1cc(-c2ccc(OC(F)(F)F)cc2)nn1-c1ccc(Cl)c(Cl)c1	1	12	1	2	-6	x	x
O=[N+]([O-])c1ccc(-n2nnnc2-c2ccccc2)cc1	5	-17	1	0	0	x	x
CC(C)C[C@H](N)c1nnc(S(=O)(=O)Cc2cccc(F)c2)o1	-26	2	0	1	-7	x	x
COc1cc(OC)cc(N2C(=O)CSCC2=O)c1	-1	-11	1	1	-2	x	x
O=C(COC(=O)c1ccccn1)NCc1ccccc1Cl	-11	1	0	27*	-8	-1	2
COc1cccc(-n2nc(C(C)=O)c(C#N)c2-c2ccco2)c1	-2	20	-1	38*	0	-2	-5
O=C(Cc1cccs1)Nc1ccccc1C(=O)O	-22	-6	0	117*	-11	-2	5
COc1ccccc1NC(=O)c1ccc(CSc2ncccn2)cc1	4	11	-1	1	3	x	x
CN(C)CC(C)(C)CNS(=O)(=O)c1ccc(Cl)s1	-6	0	2	1	-6	x	x
COc1cc(-n2c(=O)c3ccccc3n(Cc3cccc(C)c3)c2=O)cc(OC)c1OC	-27	47	0	31*	0	2	-3
CCc1nc(NC(C)(C)C)c2cnn(-c3ccccc3)c2n1	4	-3	2	3	4	x	x
O=C(Nc1ccc2c(c1)OCO2)N1CCCC1	3	-32	1	46*	-2	-2	3
COc1cc(C(C)=O)ccc1OC(=O)c1cc2cccc(OC)c2oc1=O	-1	-21	0	14*	0	-3	-5
O=C(COC(=O)c1ccncc1)NCc1ccccc1	10	-16	2	-3	-6	x	x
FC(F)(F)c1cnc(COc2cc(Cl)cc(Cl)c2)c(Cl)c1	27	16	2	0	-17	x	x
CCc1cc(C(=O)O)c(NC(=O)c2cc(OC)c(OC)c(OC)c2)s1	-22	19	1	3	-10	x	x
O=C(NNc1ccccc1F)C1CCC1	1	-9	0	1	17	x	x
Cc1ccc(S(=O)(=O)/N=C2\CN(C)C(=O)N2C)cc1	-5	0	-1	16*	-6	-1	3
O=C(O)c1ccc(N=c2oc3cc(O)ccc3cc2C(=O)NCc2ccccc2)cc1	-23	-41	1	38*	-37	4	3
SMILES	S1P3 antag	m-calpain inh	PERK inh	S1P4 ag	S1P4 antag	S1P4 agonist cf	S1P1 ag
COc1ccc(N(C(=O)Cn2nnc(-c3ccc(Cl)cc3)n2)C(C(=O)NCC2CCCO2)c2ccc(C)cc2)cc1 (stereo not drawn)	x	27	0	-2	2	x	x
COCCCn1c(=N)c(C(=O)NCc2ccc3c(c2)OCO3)cc2c(=O)n3ccccc3nc21	13	-70	0	2	-6	x	x
CCc1ccc(NC(=O)C2CCCN2S(=O)(=O)c2ccc3c(c2)n(C)c(=O)c(=O)n3C)cc1 (stereo not drawn)	8	-9	0	1	9	x	x
Cc1cc(=O)c2ccccc2n1Cc1ccccc1	-2	8	1	3	-9	x	x
O=C(NCc1ccc(F)cc1)c1noc2c1CCCC2	-19	-1	-1	-4	-1	x	x
O=C(Nc1ccc(Cl)cn1)c1ccc([N+](=O)[O-])o1	-20	-78	0	49*	25	-4	-17
Cc1ccc(/C=C/C(=O)O)cc1S(=O)(=O)N(CCO)CCO	-9	26	0	37*	17	-1	-8
COc1cc(/C=N/N(C)C)cc(Br)c1O	-11	-10	3	39*	-3	-2	-6
CCOC(=O)c1c(N)c(C#N)cn1-c1ccccc1	13	-10	0	-2	-1	x	x
O=C(COC(=O)c1ccc(Br)cc1)NCc1ccccc1	-13	-8	1	15*	-15	-1	7
CCc1cc(SC#N)ccc1N	-8	1	0	3	-17	x	x
COc1cc(OC)c(S(=O)(=O)NC(C)C)cc1S(=O)(=O)NC(C)C	0	1	1	1	-10	x	x
Cc1ccc(CNC(=O)C2CC(c3ccc([N+](=O)[O-])cc3)=NO2)cc1 (stereo not drawn)	x	-8	-1	25*	-7	-1	-7
Cn1c(O)c(C=Nc2ccc(N3CCOCC3)cc2)c(=O)n(C)c1=S	-18	13	1	30*	12	-2	-1
CCCC(c1nnnn1Cc1ccco1)N1CCN(c2ccccc2)CC1 (stereo not drawn)	3	-22	-1	0	-2	x	x
COc1ccc(N2CCN(C(CNC(=O)C(=O)NCC3CCCO3)c3ccco3)CC2)cc1 (stereo not drawn)	-5	4	-1	13*	-7	-2	0
COCCCN1C(=O)c2ccc(C(=O)OCC(=O)NCCc3ccccc3)cc2C1=O	-11	35	0	16*	0	-2	3
O=C(Cn1cnc2ccccc2c1=O)NNC(=O)c1ccccc1	-16	-10	1	-1	8	x	x
Cc1ncc([N+](=O)[O-])n1CC(=O)NCCc1ccccc1	-15	-4	1	16*	3	-1	-1
N#Cc1nccnc1N1CCN(C(=O)Nc2ccccc2)CC1	8	-121	0	1	-6	x	x
O=C(CSc1nc2ccccc2c(=O)n1-c1ccc(F)c(Cl)c1)Nc1cccc(S(=O)(=O)N2CCOCC2)c1	0	-54	-1	30*	18	-1	2
Cc1ccc(NC(=O)/C(C#N)=N/Nc2ccc(C(=O)O)cc2)c(C)c1	-11	8	2	-1	14	x	x
O=[N+]([O-])c1ccc(OCCO)c(P(=O)(c2ccccc2)c2ccccc2)c1	11	6	0	155*	-2	-2	-3
O=c1c2ccccc2nc(SCc2nc3ccccc3s2)n1CCCO	-9	-23	0	21*	-7	-1	-7
Cc1cc(C)c(S(=O)(=O)Nc2ccccc2C(=O)OCC(=O)NCc2ccccc2)c(C)c1	2	-191	1	2	-4	x	x
